Where a name gives a salt, the structure may show the parent alone. Unmarked numbers belong to inactive results.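 Rule for the calls: active = normalised median growth AUC below 0.1 of DMSO control; inactive = AUC 0.1 or higher.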
These molecules were tested on S. enterica typhimurium WT (assay: growth AUC normalised to DMSO control (median) (fraction of control); higher = less growth inhibition, active = hit call of the paper). Settings: 20 µM.
Outline: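 Area under the growth curve, calculated by the trapezoidal rule up to entry into stationary phase, was normalised to vehicle wells on the same plate. Strains had been passaged twice overnight without oxygen and then grown in mGAM in 96-well plates from OD578 0.01, each with an approved-drug library compound at 20 μM in 1% DMSO. OD578 was read hourly over 24 h in an anaerobic incubator, and the median of three biological replicates is given.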
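Note: active when median AUC fell below 0.1.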

| Structure (SMILES) | growth AUC normalised to DMSO control |
| --- | --- |
| CC(C)[C@H](N)C(=O)OCC(CO)OCn1cnc2c(=O)nc(N)[nH]c21 (stereo not given in full) [Valganciclovir hydrochloride] | 1 |
| O=C1[C@H]2CCCC[C@H]2C(=O)N1CCCCN1CCN(c2nsc3ccccc23)CC1 [Perospirone hydrochloride] | 0.998 |
| O=[N+]([O-])c1ccc(O)c2ncccc12 [Nitroxoline] | 0.237 |
| CCCCCCCCCCCCCCCCCCCCCC(=O)Nc1ccn([C@@H]2O[C@H](CO)[C@@H](O)[C@@H]2O)c(=O)n1 [Enocitabine] | 1.01 |
| CN(C)CCc1c[nH]c2ccc(Cn3cncn3)cc12 [Rizatriptan benzoate] | 1 |
| Cn1cc(C(=O)[C@@H]2CCc3[nH]cnc3C2)c2ccccc21 [Ramosetron hydrochloride] | 0.995 |
| CC(=O)OCC(=O)[C@@]1(O)CC[C@H]2[C@@H]3CCC4=CC(=O)C=C[C@]4(C)[C@@]3(F)[C@@H](O)C[C@@]21C [Isoflupredone acetate] | 1 |
| O=C(Cn1c(=O)sc2ccc(Cl)cc21)N1CCN(CCO)CC1 [Tiaramide Hydrochloride] | 1.01 |
| C/C(O)=C(\C#N)C(=O)Nc1ccc(C(F)(F)F)cc1 [Teriflunomide] | 1 |
| O=C(O)C1CSCN1 (stereo not given) [Timonacic] | 0.998 |
| CC[N+]1(CC)CCC(=C(c2ccccc2)c2ccccc2)C1C (stereo not given) [Prifinium Bromide] | 1 |
| CCCCC(=O)N(Cc1ccc(-c2ccccc2-c2nnn[nH]2)cc1)[C@H](C(=O)O)C(C)C [Valsartan] | 1.02 |
| NS(=O)(=O)c1cc(C(=O)NN2C[C@@H]3[C@H]4CC[C@H](C4)[C@@H]3C2)ccc1Cl [Tripamide] | 0.999 |
| CC(=O)Nc1ccc(OC(=O)c2ccccc2O)cc1 [Acetaminosalol] | 1 |
| Cc1nc(=O)c2cc(CN(C)c3ccc(C(=O)N[C@@H](CCC(=O)O)C(=O)O)s3)ccc2[nH]1 [Raltitrexed] | 1 |
| Oc1cc(O)c2c(c1)O[C@H](c1ccc(O)c(O)c1)[C@@H](O)C2 [Cianidanol] | 1.01 |
| C[C@@H](CN1CC(=O)NC(=O)C1)N1CC(=O)NC(=O)C1 [Dexrazoxane hydrochloride] | 1.01 |
| CN1CCC[C@@H]1Cc1c[nH]c2ccc(CCS(=O)(=O)c3ccccc3)cc12 [Eletriptan] | 0.987 |
| CC(C)COC(=O)OCN1C(=O)CN(CCN2CC(=O)N(COC(=O)OCC(C)C)C(=O)C2)CC1=O [Sobuzoxane] | 0.998 |
| OCCN1CCN(CC/C=C2/c3ccccc3Sc3ccc(C(F)(F)F)cc32)CC1 [Flupentixol dihydrochloride cis-(Z)] | 1.01 |
| CC(C)OC(=O)C(C(=O)OC(C)C)=C1SC=CS1 [Malotilate] | 1 |
| CC(/C=C1\SC(=S)N(CC(=O)O)C1=O)=C\c1ccccc1 [Epalrestat] | 1.01 |
| O=C(NC1CCN(CCCCC2(C(=O)NCC(F)(F)F)c3ccccc3-c3ccccc32)CC1)c1ccccc1-c1ccc(C(F)(F)F)cc1 [Lomitapide] | 1.01 |
| CCCSc1nc(N[C@@H]2C[C@H]2c2ccc(F)c(F)c2)c2nnn([C@@H]3C[C@H](OCCO)[C@@H](O)[C@H]3O)c2n1 [Ticagrelor] | 1.03 |
| O=C1c2c(O)ccc(O)c2C(=O)c2c(NCCNCCO)ccc(NCCNCCO)c21 [Mitoxantrone dihydrochloride] | 1 |
| CCOCC(O)COc1ccc(NC(=O)CC[S+](C)C)cc1 (stereo not given) [Suplatast Tosylate] | 1 |
| CN(C)CCCN1c2ccccc2[S+]([O-])c2ccc(Cl)cc21 (stereo not given) [Chlorpromazine Sulfoxide] | 0.995 |
| NC(=O)Cc1cccc(C(=O)c2ccccc2)c1N [Nepafenac] | 0.996 |
| CC(C)(CO)[C@@H](O)C(=O)NCCC(=O)NCCSSCCNC(=O)CCNC(=O)[C@H](O)C(C)(C)CO [D-Pantethine] | 1 |
| CC(C)OC(=O)CCC/C=C\C[C@@H]1[C@@H](CC[C@@H](O)CCc2ccccc2)[C@H](O)C[C@@H]1O [Latanoprost] | 1.01 |
